Assay results from PubChem BioAssay (NCATS).
Results filed as inconclusive are left out. Calls of active or inactive are those of the source. Calls come from the whole dose curve; as a rule, active = well fitted curve in the direction sought with a large enough effect; inconclusive = small, poorly fitted or top-dose-only effect, or another doubt; inactive = no such curve, though single readings can be large; an effect the other way counts as inactive or inconclusive.

How the values were obtained:
[1] = P-glycoprotein substrates identified in KB-8-5-11 adenocarcinoma cell line, qHTS therapeutic library screen (AID 1346987); note: nearly all actives have a fitted effect of over 65% in size; note: potency is the fitted concentration of half-maximal effect
Method in brief: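 KB-8-5-11: colchicine-selected sub-line of KB-3-1 over-expressing P-gp; assay medium lacked colchicine. 72 h drug exposure at 37 degree C, CellTiter-Glo.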

[2] = system: Zika virus NS2B-NS3 protease (linked construct); test: Primary screen NINDS Rhodamine qHTS for Zika virus inhibitors (AID 1347160); note: nearly all actives have a fitted effect of over 55% in size
Method in brief: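 Kinetic fluorescence (Ex 480 nm, Em 540 nm) over 15 min with 1.5 microM Rhodamine110 peptide and 25 nM linked protease.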

[3] = molecular target: Calcium and integrin-binding protein 1 (Homo sapiens) (UniProt Q99828); test: Primary qHTS for Identification of Calcium Integrin Binding Protein 1 (CIB1) Competitor (AID 1508620);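 note: GST tagged CIB1 binding a fluorescein labelled alphaIIb integrin peptide tracer; top concentration of the series differs between compounds; % is set by controls: 0 for no effect and ±100 for the full control effect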
Method in brief: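 Fluorescence polarization competition: CIB1-GST (1 uM final) preincubated with compound 15 min at room temperature, then FITC-labeled alphaIIb peptide (100 nM final) added for another 15 min. Polarization read at Ex 480/Em 540.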

[4] = molecular target: Glutathione peroxidase 1 (Homo sapiens) (UniProt P07203); test: Primary qHTS Assay for Inhibitors of Recombinant Selenoprotein Glutathione Peroxidase 1 (GPX1) (AID 1845191); note: nearly all actives have a fitted effect of over 65% in size
Method in brief: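 Recombinant GPX1 (10 nM final) was preincubated with compound for 30 min at room temperature, then reacted with 1 mM GSH, 0.5 mM CHP, 0.5 mM NADPH and 100 nM glutathione reductase; NADPH fluorescence (340/450 nm) was read at 0 and 15 min.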

[5] = molecular target: Phospholipid hydroperoxide glutathione peroxidase GPX4 (Homo sapiens) (UniProt P36969); test: Primary qHTS Assay for Inhibitors of Recombinant Selenoprotein Glutathione Peroxidase 4 (GPX4) (AID 1845192); note: nearly all actives have a fitted effect of over 65% in size
Method in brief: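 GR-coupled readout: 100 nM GR, 1 mM GSH, 0.5 mM NADPH; NADPH fluorescence (ex 340/em 450 nm) read at t=0 and after 15 min RT. GPX4 200 nM, preincubated 30 min with compound; substrate 0.5 mM CHP.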

[6] = molecular target: Luciferin 4-monooxygenase (Photinus pyralis) (UniProt P08659); test: Primary firefly luciferase (FLuc) qHTS assay for identification of artifact compounds. (AID 1845220); conditions: outcome: dose series up to 54.1 µM unless noted; note: nearly all actives have a fitted effect of over 60% in size
Method in brief: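 In this counter-screen for luciferase artifacts, test compounds met substrate (10 uM each luciferin and ATP) before 10 nM enzyme started the reaction. Light output was measured 5 min later.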

[7] = system: Nanoluciferase (engineered Oplophorus gracilirostris luciferase); test: Primary Nanoluciferase (NLuc) qHTS assay for identification of artifact compounds. (AID 1845222);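 note: NLuc secreted into diluted conditioned medium of S16 cells; 0% = DMSO and -100% = no enzyme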
Method in brief: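 Using secreted nanoluciferase in S16 culture medium (0.22 um filtered, 1:55 dilution), compounds were preincubated 15 min at RT. Signal was generated with Nano-Glo reagent (1:100) over 5 min.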

[8] = system: CRL-7250; test: Cytotoxic Profiling of Annotated Libraries Using Quantitative High-Throughput Screening (AID 1296008); conditions: Five cell lines viability, CellTiter-Glo ATP luminescence, 48-72 h; max response: hits give low values; note: nearly all actives have a fitted effect of over 60% in size; note: potency is the fitted concentration of half-maximal effect; for max response: % is set by controls: 0 for no effect and ±100 for the full control effect
Method in brief: (§1)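 Compounds were pin-transferred onto cells and incubated 48 or 72 hr at 37 degree Celsius, 95% humidity. CellTiter-Glo was added, plates sat 10 min at room temperature, then ATP-coupled luminescence was imaged as the viability read-out.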

[9] = system: NIH3T3; test: as above; conditions: Five cell lines viability, CellTiter-Glo ATP luminescence, 48-72 h; max response: hits give low values
Method in brief: as §1

[10] = system: C33A; test: Primary qHTS to identify gynecologic anti-cancer compounds using libraries of approved drugs and bioactive compounds (AID 1345084); conditions: Gynecologic cancer cell panel viability, ATPlite luminescence, 48 h; series mostly up to 57.5 µM; note: nearly all actives have a fitted effect of over 55% in size; note: potency is the fitted concentration of half-maximal effect
Method in brief: (§2)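 Cells, 1,000 per well, plated 16 h, then exposed 48 h at 37 C to compounds. Viability by ATPlite luminescence after 15 min at room temperature.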

[11] = system: CAOV3; test: as above; conditions: Gynecologic cancer cell panel viability, ATPlite luminescence, 48 h; series mostly up to 57.5 µM
Method in brief: as §2

[12] = system: CASKI; test: as above; conditions: Gynecologic cancer cell panel viability, ATPlite luminescence, 48 h; series mostly up to 57.5 µM
Method in brief: as §2

[13] = system: Es-2; test: as above; conditions: Gynecologic cancer cell panel viability, ATPlite luminescence, 48 h; series mostly up to 57.5 µM
Method in brief: as §2

[14] = system: HeLa; test: as above; conditions: Gynecologic cancer cell panel viability, ATPlite luminescence, 48 h; series mostly up to 57.5 µM
Method in brief: as §2

[15] = system: Hek293T; test: as above; conditions: Gynecologic cancer cell panel viability, ATPlite luminescence, 48 h, control line for the selectivity index; series mostly up to 57.5 µM
Method in brief: as §2

[16] = system: JEG-3; test: as above; conditions: Gynecologic cancer cell panel viability, ATPlite luminescence, 48 h; series mostly up to 57.5 µM
Method in brief: as §2

[17] = system: OV90; test: as above; conditions: Gynecologic cancer cell panel viability, ATPlite luminescence, 48 h; series mostly up to 57.5 µM
Method in brief: as §2

[18] = system: PA-1; test: as above; conditions: Gynecologic cancer cell panel viability, ATPlite luminescence, 48 h; series mostly up to 57.5 µM
Method in brief: as §2

[19] = system: Tov-21-G; test: as above; conditions: Gynecologic cancer cell panel viability, ATPlite luminescence, 48 h; series mostly up to 57.5 µM
Method in brief: as §2

[20] = system: Tov112D; test: as above; conditions: Gynecologic cancer cell panel viability, ATPlite luminescence, 48 h; series mostly up to 57.5 µM
Method in brief: as §2

Chain of Glutathione peroxidase 1 (Homo sapiens) (P07203 whole entry, looked up): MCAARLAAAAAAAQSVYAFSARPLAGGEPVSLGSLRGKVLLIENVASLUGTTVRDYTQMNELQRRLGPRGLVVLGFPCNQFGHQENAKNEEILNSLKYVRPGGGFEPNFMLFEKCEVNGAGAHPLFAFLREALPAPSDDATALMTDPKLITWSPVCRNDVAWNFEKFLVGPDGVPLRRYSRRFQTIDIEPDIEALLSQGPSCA
Chain of Phospholipid hydroperoxide glutathione peroxidase GPX4 (Homo sapiens) (P36969 whole entry, looked up): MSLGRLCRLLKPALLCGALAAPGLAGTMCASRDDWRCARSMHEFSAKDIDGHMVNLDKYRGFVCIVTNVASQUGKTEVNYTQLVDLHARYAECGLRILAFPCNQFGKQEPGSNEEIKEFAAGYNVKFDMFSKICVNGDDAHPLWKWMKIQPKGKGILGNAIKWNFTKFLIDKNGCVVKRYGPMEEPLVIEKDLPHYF
Chain of Calcium and integrin-binding protein 1 (Homo sapiens) (Q99828 whole entry, looked up): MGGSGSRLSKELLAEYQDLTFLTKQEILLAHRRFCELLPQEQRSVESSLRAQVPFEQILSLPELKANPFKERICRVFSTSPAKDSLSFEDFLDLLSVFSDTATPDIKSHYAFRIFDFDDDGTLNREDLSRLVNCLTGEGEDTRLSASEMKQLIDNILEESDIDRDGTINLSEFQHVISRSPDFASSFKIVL

C=C(C)[C@@]12O[C@@H]1[C@@]1(C)C(=C[C@H]2O)CC[C@@H](O)[C@@H]1C
inactive: Potency [1] | Potency [2] | Potency [3] | Potency [4] | Potency [5] | outcome [6] | Potency [7] | max response [8] -1.42% | max response [9] 2.77% | Potency [10] | Potency [11] | Potency [12] | Potency [13] | Potency [14] | Potency [15] | Potency [16] | Potency [17] | Potency [18] | Potency [19] | Potency [20]

C/C=C1/CN2CC[C@]34C(=Nc5ccccc53)[C@@H]2C[C@@H]1[C@H]4C(=O)OC
inactive: Potency [1] | Potency [2] | Potency [3] | Potency [4] | Potency [5] | Potency [7] | max response [8] 2.71% | max response [9] -14.3% | Potency [10] | Potency [11] | Potency [12] | Potency [13] | Potency [14] | Potency [15] | Potency [16] | Potency [17] | Potency [18] | Potency [19] | Potency [20]

COC1(C[S@@](=O)c2ccccc2)CCN(CCc2c[nH]c3ccc(F)cc23)CC1
inactive: Potency [1] | Potency [2] | Potency [4] | Potency [5] | Potency [7] | max response [8] 3.05% | max response [9] 1.71% | Potency [10] | Potency [11] | Potency [12] | Potency [13] | Potency [14] | Potency [15] | Potency [16] | Potency [17] | Potency [18] | Potency [19] | Potency [20]

CCCN(CCC)CCc1ccc(OC)c(OCCc2ccccc2)c1
inactive: Potency [1] | Potency [2] | Potency [3] | Potency [4] | Potency [5] | outcome [6] | Potency [7] | max response [8] 3.48% | max response [9] 1.81% | Potency [10] | Potency [11] | Potency [12] | Potency [13] | Potency [14] | Potency [15] | Potency [16] | Potency [18] | Potency [19] | Potency [20]

CCC1CN2CCC3(C(=O)Nc4cccc(O)c43)C2CC1/C(=C/OC)C(=O)OC (configuration not stated)
inactive: Potency [1] | Potency [2] | Potency [3] | Potency [4] | Potency [5] | outcome [6] | Potency [7] | max response [8] -15.5% | max response [9] 4.67% | Potency [10] | Potency [11] | Potency [12] | Potency [13] | Potency [14] | Potency [15] | Potency [16] | Potency [17] | Potency [18] | Potency [19] | Potency [20]

CC[C@@H]1C[C@H]2CC[C@H](O2)[C@H](C)C(=O)O[C@@H](C)C[C@@H]2CC[C@@H](O2)[C@@H](C)C(=O)O[C@H](C)C[C@H]2CC[C@H](O2)[C@H](C)C(=O)O[C@@H](C)C[C@@H]2CC[C@@H](O2)[C@@H](C)C(=O)O1
active: Potency [1] 1.22 µM | Potency [8] 432 nM | Potency [9] 0.0862 µM | Potency [11] 562 nM | Potency [12] 501 nM | Potency [13] 708 nM | Potency [14] 562 nM | Potency [15] 282 nM | Potency [17] 447 nM | Potency [18] 398 nM
inactive: Potency [2] | Potency [3] | Potency [4] | Potency [5] | outcome [6] inactive [at 25.7 µM] | Potency [7] | Potency [16]

CC1(C)C(=O)N(c2ccc(C#N)c(C(F)(F)F)c2)C(=S)N1c1ccc(C(N)=O)c(F)c1
inactive: Potency [1] | Potency [2] | Potency [3] | Potency [4] | Potency [5] | outcome [6] | Potency [7] | max response [8] 4.24% | max response [9] 0.467% | Potency [10] | Potency [12] | Potency [13] | Potency [14] | Potency [15] | Potency [16] | Potency [17] | Potency [18] | Potency [19] | Potency [20]

CC1CCCC(O)CCC/C=C/c2cc(O)cc(O)c2C(=O)O1 (configuration not stated)
inactive: Potency [1] | Potency [3] | Potency [5] | outcome [6] | Potency [7] | max response [8] -5.57% | Potency [11] | Potency [12] | Potency [13] | Potency [14] | Potency [15] | Potency [16] | Potency [17] | Potency [18] | Potency [19] | Potency [20]
active: Potency [9] 8.05 µM

CC1=CC2/C=C(\C)CCC(O)C(O)/C=C/C(=O)OC23C(=O)NC(CC(C)C)C3C1C (configuration not stated)
inactive: Potency [1] | Potency [2] | Potency [3] | Potency [4] | Potency [5] | outcome [6] | Potency [7] | max response [8] -26.9% | max response [9] -15.3% | Potency [10] | Potency [11] | Potency [12] | Potency [13] | Potency [14] | Potency [15] | Potency [16] | Potency [17] | Potency [18] | Potency [19] | Potency [20]

CCOP(=O)(OCC)Oc1ccc2c(C)cc(=O)oc2c1
inactive: Potency [2] | Potency [3] | Potency [4] | Potency [7] | max response [8] -4.98% | max response [9] -21.6% | Potency [10] | Potency [11] | Potency [12] | Potency [13] | Potency [14] | Potency [17] | Potency [18] | Potency [19] | Potency [20]

CO[C@H]1C[C@H](O[C@H]2CC[C@]3(C=O)[C@H]4CC[C@]5(C)[C@@H](C6=CC(=O)OC6)CC[C@]5(O)[C@@H]4CC[C@]3(O)C2)O[C@H](C)[C@H]1O
active: Potency [1] 0.126 µM | Potency [8] 112 nM | Potency [10] 100 nM | Potency [11] 199 nM | Potency [13] 141 nM | Potency [14] 141 nM | Potency [15] 224 nM | Potency [17] 891 nM | Potency [18] 141 nM | Potency [19] 141 nM | Potency [20] 89.1 nM
inactive: Potency [2] | Potency [3] | Potency [4] | Potency [5] | outcome [6] inactive [at 25.7 µM] | Potency [7] | outcome [9]
